The target of one assay is Albumin (Bos taurus) (UniProt P02769). The assay can be described thus: compounds binding labelled BSA control protein – biochemical, small-molecule microarray, Alexa647 label, 635/667 nm fluorescence, artefact control for SMM control protein annotation, profiling panel (AID 1118).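 Note: score merges 667 nm emission intensity and signal-to-noise per printed compound spot.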 The settings on record: BSA-A647 binding, fluorescence 635 nm, higher = more signal.
The nature of assay [1]: probe aXIP binding to arrayed compounds – biochemical, NeuroSMM set, 635/667 nm fluorescence, primary screen (AID 1119).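 Note: probe is the protein aXip251-270 applied at 1 µg/mL to compound-printed slides; binding of probe to printed compounds measured as 667 nm fluorescence plus signal to noise.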 The settings on record: small-molecule microarray, higher = more signal, called active from +8 up or from −8 down.
Assay [2] in a line: probe aNOTCH3 binding on compound microarray – biochemical, small-molecule microarray, 635/667 nm fluorescence, primary screen (AID 1120).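 Note: probe is a biotin-tagged antibody raised against NOTCH3 rather than NOTCH3 protein; score merges spot fluorescence near 667 nm with spot signal to noise.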 The note with it: higher = more signal.
A short description of assay [3]: probe aNOTCH2 binding on compound microarray – biochemical, small-molecule microarray, 635/667 nm fluorescence, primary screen (AID 1121).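 Note: score merges feature fluorescence read at 667 nm with its signal to noise.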 The note with it: higher = more signal.
Assay [4] has as its target Carbonic anhydrase 2 (Homo sapiens) (UniProt P00918). Kind of assay: compounds binding carbonic anhydrase 2 – biochemical, small-molecule microarray, Alexa647-labelled CAII, profiling panel (AID 1122). The note with it: CAII-A647 binding fluorescence, higher = more signal.
A short description of assay [5]: COS7 lysate on small-molecule microarray, probe aHis, 635 nm (AID 1123).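 Note: z-score combines 667nm fluorescence intensity with signal-to-noise per printed compound spot.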 The settings on record: COS7 cell lysate, fluorescence, higher = more signal.
Assay [6] in a line: probe aLAP1 signal on lysate-treated microarray – cell lysate, small-molecule microarray, COS7 lysate, primary screen (AID 1124).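 Note: lysate comes from COS7 cells expressing LAP1 and is applied at 0.3 µg/mL; score merges spot fluorescence near 667 nm with signal-to-noise over triplicate slides.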 The settings on record: probe aLAP1, fluorescence, higher = more signal.
For the next assay, the system named is Sam68 (KHDRBS1). Kind of assay: compounds binding KHDRBS1 protein – biochemical, small-molecule microarray, 635 nm fluorescence, primary screen (AID 1125).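 Note: score merges 667 nm channel intensity with signal to noise over triplicate slides.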 The note with it: higher = more signal.
For assay [7], the system named is Chordin-like protein 2 (CHRDL2). The assay can be described thus: compounds binding chordin-like 2 – biochemical, small-molecule microarray, 635 nm fluorescence, primary screen (AID 1126).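 Note: printed compound slides probed with Chrdl2 protein at 4 µg/mL for 1 h at 4 C; score merges 667 nm emission intensity with signal to noise over three replicate slides.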 The settings on record: fluorescence 635 nm, higher = more signal.
Assay [8] deals with Concanavalin-A (Canavalia ensiformis) (UniProt P02866). Kind of assay: compounds binding concanavalin A lectin – biochemical, small-molecule microarray, Alexa647 label, 635 nm, artefact control for SMM control protein annotation, primary screen (AID 1127).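 Note: z combines 667 nm emission intensity with signal-to-noise across three replicate slides.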 The settings on record: ConA-A647 binding fluorescence, higher = more signal.

Activity calls are given as the source filed them.

Chain of Albumin (Bos taurus) (P02769 whole entry, looked up): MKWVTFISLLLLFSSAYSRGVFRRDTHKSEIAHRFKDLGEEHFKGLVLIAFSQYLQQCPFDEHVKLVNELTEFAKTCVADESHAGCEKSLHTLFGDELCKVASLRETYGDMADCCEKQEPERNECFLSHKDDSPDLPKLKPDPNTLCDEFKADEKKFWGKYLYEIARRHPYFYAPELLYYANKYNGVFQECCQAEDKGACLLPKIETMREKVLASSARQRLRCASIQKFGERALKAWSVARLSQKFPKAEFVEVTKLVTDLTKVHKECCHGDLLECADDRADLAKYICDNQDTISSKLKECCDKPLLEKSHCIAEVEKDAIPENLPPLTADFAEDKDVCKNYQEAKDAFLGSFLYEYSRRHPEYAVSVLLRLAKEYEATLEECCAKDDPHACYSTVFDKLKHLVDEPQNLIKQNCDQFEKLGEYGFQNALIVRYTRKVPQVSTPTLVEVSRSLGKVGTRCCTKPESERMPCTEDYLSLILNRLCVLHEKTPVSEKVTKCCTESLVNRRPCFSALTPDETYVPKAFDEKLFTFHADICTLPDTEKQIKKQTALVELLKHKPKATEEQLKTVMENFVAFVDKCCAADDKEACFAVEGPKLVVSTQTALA
Chain of Concanavalin-A (Canavalia ensiformis) (P02866 whole entry, looked up): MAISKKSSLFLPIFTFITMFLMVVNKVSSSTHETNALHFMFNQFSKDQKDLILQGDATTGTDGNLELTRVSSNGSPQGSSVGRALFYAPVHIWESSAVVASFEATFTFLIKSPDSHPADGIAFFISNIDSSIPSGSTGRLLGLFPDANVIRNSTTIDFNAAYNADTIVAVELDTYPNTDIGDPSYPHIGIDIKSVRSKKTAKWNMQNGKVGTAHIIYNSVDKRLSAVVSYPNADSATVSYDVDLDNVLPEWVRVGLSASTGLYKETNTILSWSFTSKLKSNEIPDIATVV

With `CN(C)CCCC[C@@H]1NC(=O)[C@@H]2C[C@H](C(=O)O)[C@H](c3cccc(OCCO)c3)N2C1=O`, the composite z-score with Albumin (Bos taurus) was 0.0812; in assay [2], -0.0914; in [3], -0.116; in [4], 0.198; in [5] it was 0.491; in [6], -0.0644. In addition, the composite z-score with Sam68 (KHDRBS1) was -0.936; in assay [7], 0.217; in assay [8], 0.567. Besides, the composite Z-score in [1] is 0.627 (inactive).
Take `CCCCC(=C=CC[C@H](O)c1ccc(OCCO)cc1)C[C@H](O)COCc1ccccc1`: the composite z-score is -0.276 in the assay with Albumin (Bos taurus); -0.163 in assay [2]; -0.164 in assay [3]; 0.7 in assay [4]; 1.19 in assay [5]; 0.271 in [6]. The results for the composite z-score (in the assay with Sam68 (KHDRBS1); in assay [7]; in [8]) were 0.549, -0.371 and -0.434, respectively. In assay [1], the composite Z-score is 0.154 (inactive).
`COc1cc2c(cc1OC)CN(C(=O)[C@@H]1[C@H]3C(=O)O[C@H](c4ccccc4)[C@H](c4ccccc4)N3[C@H](c3ccc(O)cc3)[C@@]13C(=O)Nc1ccc(C#CCCO)cc13)CC2`: the composite z-score in the assay with Albumin (Bos taurus) was 0.571; in assay [2], -0.0699; in assay [3], -0.113; in assay [4] it was 0.606; in [5], 1.08; in assay [6], 0.78. The composite z-score in the assay with Sam68 (KHDRBS1) came out at 1.13; in [7], 0.481; in assay [8], 0.754. Also, in assay [1], the composite Z-score was 0.37 (inactive).
On to `C=CCN1C(=O)[C@]2(O[C@H](CCO)[C@@H]([Si](C)(C)c3ccc(OC)cc3)[C@@H]2C)c2cc(NC(=O)c3ccc(OC)cc3)ccc21`, for which the composite z-score in the assay with Albumin (Bos taurus) was -0.296; in [2], -0.0017; in assay [3] it was -0.108; in [4], 0.216; in assay [5], 0.13; in assay [6] it was 0.0305. The composite z-score with Sam68 (KHDRBS1) was found to be 1.04; in assay [7] it was 0.878; in assay [8] it was 0.689. Besides, the composite Z-score in [1] was 0.0866 (inactive).
Regarding `[N-]=[N+]=NCc1ccccc1[C@@H]1OC(c2ccc(OCCCO)cc2)=N[C@]1(Cc1ccccc1N=[N+]=[N-])C(=O)NCCN1CCOCC1`, the composite z-score with Albumin (Bos taurus) is 0.741; in assay [2] it was 0.202; in assay [3] it was -0.0219; in [4], 0.828; in assay [5] it was 2.14; in assay [6], 1.01. Also, the composite z-score came out at 1.31 in the assay with Sam68 (KHDRBS1), 0.32 in assay [7] and 0.863 in [8]. Besides, the composite Z-score in assay [1] was 0.215 (inactive).
With `CN1C=C(C(=O)OCCS(C)(=O)=O)C(C(=O)OCCS(C)(=O)=O)=CC(c2ccc(CO)cc2)=CC1c1cccs1` (stereo not given), the composite z-score in the assay with Albumin (Bos taurus) is 0.232; in assay [2] it was 0.0026; in assay [3], -0.0936; in [4], 0.812; in assay [5] it was 0.848; in [6] it was 0.279. The composite z-score amounted to 0.645 in the assay with Sam68 (KHDRBS1), 0.318 in assay [7] and 0.64 in [8]. The composite Z-score in assay [1] was 0.142 (inactive).
`CC(=O)n1cc(C(O)C2C=CC3C(=O)N(c4ccccc4)C(=O)C3N2Nc2ccc(C(C)C)cc2)c2ccccc21` (stereo not given): the composite z-score in the assay with Albumin (Bos taurus) came out at 1.02; in [2], 0.328; in [3], 0.08; in [4] it was 0.433; in [5], 2.87; in [6], 0.503. The composite z-score with Sam68 (KHDRBS1) was 1.29; in [7], 0.0259; in [8], 0.764. For the same compound, in assay [1], the composite Z-score is 1.19 (inactive).
For `CCOC(=O)C[C@H]1[C@H](OC(=O)c2ccccc2-c2ccccc2)[C@@H](NC(=O)c2ccc3ccccc3n2)c2cc(OCCCO)ccc2N1C(=O)c1ccccc1`, the composite z-score in the assay with Albumin (Bos taurus) was -0.321; in [2] it was 0.038; in assay [3], -0.14; in assay [4], 0.286; in assay [5] it was 0.824; in assay [6] it was -0.0982. For the same compound, the values for the composite z-score (in the assay on Sam68 (KHDRBS1); in [7]; in [8]) were 1.33, 0.374 and 0.37, respectively. For the same compound, the composite Z-score in [1] is 0.311 (inactive).
In the case of `C=C[C@H](C)[C@H](OC(=O)Nc1ccc(OC)cc1)c1ccc(OCCO)cc1`, the composite z-score was -0.381 in the assay with Albumin (Bos taurus); -0.279 in assay [2]; -0.209 in assay [3]; 0.464 in assay [4]; 0.718 in [5]; 0.434 in assay [6]. Further, the composite z-score was -0.321 in the assay on Sam68 (KHDRBS1), -1.18 in assay [7] and -1.35 in assay [8]. Moreover, the composite Z-score in assay [1] is 0.838 (inactive).
For `COCCCNC(=O)[C@@]1(Sc2ccc(C)cc2)CC(=O)N(C(C)C)[C@@H]1c1ccc(CO)cc1I`, the composite z-score with Albumin (Bos taurus) was -0.622; in assay [2], 0.0062; in [3], -0.164; in assay [4], 0.763; in [5], 1.4; in assay [6], 0.427. Also, the composite z-score with Sam68 (KHDRBS1) is 0.462; in assay [7], -0.825; in assay [8] it was 0.413. Besides, the composite Z-score in assay [1] is 0.525 (inactive).
`O=C1O[C@H](c2ccccc2)[C@H](c2ccccc2)N2[C@H]1[C@@H](C(=O)N1CCCCCCC1)[C@]1(C(=O)Nc3ccc(C#CC4(O)CCCCCC4)cc31)[C@H]2c1ccc(O)cc1`: the composite z-score with Albumin (Bos taurus) was -0.0339; in assay [2], 1.77; in assay [3], 0.956; in [4] it was 0.705; in assay [5], 3.64; in assay [6] it was 1.42. Also, the composite z-score was 1.29 with Sam68 (KHDRBS1), 1.39 in [7] and 1.07 in assay [8]. Also, the composite Z-score in assay [1] was 5.24 (inactive).
As for `C=C[C@@H](OC)[C@H](OC(=O)Nc1ccc(OC)cc1)c1ccc(OC)c(O)c1`, the composite z-score is -0.787 in the assay with Albumin (Bos taurus); -0.246 in assay [2]; -0.203 in assay [3]; 0.415 in [4]; 1.36 in [5]; 0.0218 in assay [6]. Moreover, the composite z-score with Sam68 (KHDRBS1) was -0.853; in [7], -0.96; in assay [8], -0.613. Also, the composite Z-score in assay [1] was 0.43 (inactive).
Take `COc1ccc(C#Cc2ccc3c(c2)[C@]2(C(=O)N3)[C@H](C(=O)Nc3nc4ccccc4s3)[C@H]3C(=O)O[C@H](c4ccccc4)[C@H](c4ccccc4)N3[C@@H]2c2ccccc2OCCO)cc1`: the composite z-score in the assay with Albumin (Bos taurus) was 0.656; in assay [2] it was 0.0942; in [3], -0.149; in assay [4], 0.564; in assay [5], 1.46; in [6], 0.476. The values for the composite z-score (in the assay with Sam68 (KHDRBS1); in assay [7]; in [8]) were 1.25, -0.0198 and 1.13, respectively. Further, the composite Z-score in [1] was 0.0221 (inactive).
Consider `COc1ccc([Si](C)(C)[C@H]2[C@H](CCO)O[C@@]3(C(=O)N(Cc4ccc(N5C(=O)c6ccccc6Oc6ccccc65)cc4)c4ccccc43)[C@@H]2C)cc1`, for which the composite z-score with Albumin (Bos taurus) is -0.0162; in assay [2] it was -0.0212; in assay [3], -0.204; in assay [4] it was 0.0539; in [5] it was 0.648; in [6], -0.299. Moreover, the composite z-score in the assay with Sam68 (KHDRBS1) is -0.652; in assay [7], -0.348; in assay [8] it was -0.352. The composite Z-score in assay [1] was -0.291 (inactive).
Turning to `O=C1C2C=CC(C(O)c3ccc(I)cc3)N(Nc3ccccc3)C2C(=O)N1c1ccccc1` (stereo not given), the composite z-score with Albumin (Bos taurus) was 0.778; in assay [2], 0.273; in assay [3] it was 0.11; in assay [4], 0.738; in assay [5], 2.87; in assay [6] it was 0.635. For the same compound, the composite z-score is 1.34 in the assay with Sam68 (KHDRBS1), -0.409 in [7] and 1.16 in [8]. In addition, the composite Z-score in assay [1] was 0.284 (inactive).
Regarding `CCOC(=O)C1=C[C@@H](C(C)(C)C)N(S(=O)(=O)c2ccc(C)cc2)[C@H]1c1cccc(Cl)c1`, the composite z-score in the assay with Albumin (Bos taurus) was 0.91; in [2] it was 0.0311; in [3], -0.037; in assay [4] it was 0.232; in [5] it was 1.15; in assay [6], 0.596. For the same compound, the composite z-score came out at 1.3 in the assay with Sam68 (KHDRBS1), 0.0761 in assay [7] and 1.11 in [8]. Also, the composite Z-score in assay [1] was -0.244 (inactive).

(Values after PubChem BioAssay.)
